Source: PubChem BioAssay (NCI)
About 83,000 compounds went through this panel and 20% of them were active in at least one assay; those are over-represented in the sample as a whole.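 The test compound was applied at a single concentration to cells in 96-well plates for 48 hours, and percent growth was recorded.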 Values without a mark were called inactive. The source made the active and inactive calls. How the source made its calls: active means growth percent below 10; inactive means the rest.

Tests used:
Assay in all cases: NCI-60 one-dose screen, 48 h (100 = growth as untreated, 0 = no growth, -100 = all killed)
[1] = system: SR leukemia; settings: 10 µM unless noted
[2] = system: RPMI-8226 leukemia; settings: 10 µM unless noted
[3] = system: OVCAR-8 ovarian; settings: 10 µM unless noted
[4] = system: OVCAR-5 ovarian; settings: 10 µM unless noted
[5] = system: OVCAR-4 ovarian; settings: 10 µM unless noted
[6] = system: SK-OV-3 ovarian; settings: 10 µM unless noted
[7] = system: IGROV1 ovarian; settings: 10 µM unless noted
[8] = system: OVCAR-3 ovarian; settings: 10 µM unless noted
[9] = system: HS 578T breast; settings: 10 µM
[10] = system: NCI/ADR-RES ovarian; settings: 10 µM unless noted

Row | SMILES | growth [1] | growth [2] | growth [3] | growth [4] | growth [5] | growth [6] | growth [7] | growth [8] | growth [9] | growth [10]
1 | O=[N+]([O-])c1cccc(N=C(Nc2cccc([N+](=O)[O-])c2)c2ccccc2)c1 | 70.4% | 58.2% | 93.4% | 99.9% | 84.7% | 107% | 84.4% | 88.2% | 97.9% | 75.6%
2 | Nc1nc(N)c2cc(CNc3ccc(Cl)c(Cl)c3)ccc2n1 | -55.1% (active) | -31.5% (active) | -1.81% (active) | 48.4% | 49.8% | 49.9% | 15.9% | 12.1% | 28.8% | 28.3%
3 | COc1cc(Cn2c(-c3ccccc3)cc3c2-c2oncc2CC3)cc(OC)c1OC | 8.51% (active) | 40.5% | 34.2% | 69.1% | 54.8% | 13% | 18.4% | -44.3% (active) | -1.69% (active) | 4.65% (active)
4 | CC(C)CC(NC(=O)OCC1c2ccccc2-c2ccccc21)C(=O)O (stereo unspecified) | 93.7% | 101% | 122% | 101% | 102% | 95% | 91% | 115% | 115% | 107%
5 | COc1cc2nccc(Oc3ccc(NC(=O)C4(C(=O)Nc5c(F)cc(F)cc5F)CC4)cc3)c2cc1Oc1ccc(N)cn1 | 58.5% | 50.1% | 69.7% | 70% | 28.4% | 81.3% | 28.1% | 75.3% | 25.8% | 82.3%
6 | O=C(CI)NCCNc1cccc2c(S(=O)(=O)O)cccc12 | 90.4% | 101% | 110% | 107% | 110% | 106% | 97.6% | 100% | 104% | 106%
7 | Cc1cccc(C(=O)O)n1 | 120% | -8.6% (active) | 74.4% | 100% | 101% | 119% | 72% | 115% | 118% | 107%
8 | COc1ccc(-c2n[nH]nc2-c2cc(OC)c3c(c2)OCO3)cc1 | -30.8% (active) | 9.65% (active) | 6.23% (active) | 42.7% | 51.7% | -6.92% (active) | -17.4% (active) | -14.6% (active) | 15% | 0.386% (active)
9 | CC[C@H](Nc1nc(N)nc(C2CC2)c1C#N)c1nc2cccc(NCc3ccc(C(=O)NO)cc3)c2c(=O)n1-c1ccccc1 | -0.809% (active) | 4.07% (active) | 1.08% (active) | 14.8% | 8.75% (active) | -9.63% (active) | 2.3% (active) | 9.13% (active) | 13.5% | 45.8%
10 | COc1ccc(/C(=C\c2ccc3c(c2)OCO3)C(=O)Nc2nc3ccccc3s2)cc1 | 81.7% | 94.5% | 102% | 93.6% | 101% | 97.8% | 103% | 98.5% | 110% | 100%
11 | CCCCn1cnc(-c2cc(-c3ccccc3)cc(C(F)(F)F)c2)n1 | 89.5% | 98.2% | 97.5% | 113% | 106% | 105% | 103% | 103% | 101% | 103%
12 | O=C(Cn1nncc1CN1C(=O)CSC1=O)Nc1ccc(F)cc1 | 124% | 104% | 108% | 107% | 103% | 90.8% | 102% | 107% | 97.6% | 97.6%
13 | COc1ccc2[nH]c(O)c(/C=c3/ccc4c(c3)N=C(c3ccc(F)cc3)N=4)c2c1 | 59.8% | 76.5% | 76.9% | 113% | -38.2% (active) | 62.9% | -7.41% (active) | 75.3% | 51.1% | 75.2%
14 | Cc1cc2nc3c(=O)[nH]c(=O)nc-3n(CC=O)c2cc1C | 129% | 140% | 121% | 96.2% | 100% | 106% | 88.7% | 106% | 101% | 111%
15 | Oc1[nH]c2ccccc2c1/C=c1/ccc2c(c1)N=C(c1ccc(C(F)(F)F)cc1)N=2 | 12.1% | 35.6% | 70.5% | 72.3% | 69.1% | 82.7% | 41.3% | 25.8% | 49.1% | 69.1%
16 | C=CCn1c(C)nc2cc(Nc3nc(N4CCOCC4)nc4nc[nH]c34)ccc21 | 85.6% | 71.9% | 87.3% | 74.1% | 88.4% | 82.6% | 72.9% | 97.7% | 57.3% | 108%
17 | CC(=O)N[C@@H](CCC(N)=O)C(=O)O | 104% | 107% | 98.8% | 111% | 111% | 96.7% | 84.9% | 102% | 81.7% | 98.9%
18 | CS(=O)(=O)Nc1cc(-c2cc3ncc(C#N)c(Nc4ccc(Oc5ccccc5)c(Cl)c4)c3s2)cnc1Cl | 20.5% | 62.7% | 50.6% | 75.9% | 57.6% | 43.4% | 11% | 50.7% | – | 72.2%
19 | C=C1NC(=O)C(C(C)CC)NC(=O)C2CSCC(NC(=O)CCC(=O)O)C(=O)NC(Cc3ccccc3)C(=O)NC(C)C(=O)NC(CC(C)CC)C(=O)NC(C(=O)NC(Cc3ccccc3)C(=O)N3CCCC3C(=O)N2)C(C)OC(=O)C(CO)NC(=O)C(C(O)COC)N(C)C(=O)C(C(C)C)NC(=O)C(CC(C)CC)NC1=O (stereo unspecified) | 12.5% [6 µM] | 25.3% [6 µM] | 12.9% [6 µM] | 44.9% [6 µM] | 55.6% [6 µM] | 39% [6 µM] | 30.9% [6 µM] | 12.4% [6 µM] | – | 9.55% [6 µM] (active)
20 | Cc1nc2c(-c3cnc(N)nc3)nc(N3CCOCC3)nc2n1C(C)C | 7% (active) | 12.8% | -8.95% (active) | 7.67% (active) | -3.01% (active) | -39.7% (active) | -24.7% (active) | 10% | – | -5.49% (active)
21 | CCNS(=O)(=O)c1ccc(C)cc1 | 122% | 99.1% | 100% | 97.2% | 103% | 112% | 98.3% | 111% | – | 108%
22 | Cn1c(=O)c2[nH]c(Cc3ccc4c(c3)OCO4)nc2n(C)c1=O | 120% | 88.8% | 105% | 90.5% | 88.2% | 107% | 106% | 104% | – | 107%
23 | COc1ccc(/C(=C\c2cc(OC)c(OC)c(OC)c2)C(=O)Nc2nc3ccc(Cl)cc3s2)cc1 | 76.4% | 80.8% | 94.1% | 97.2% | 104% | 98.4% | 106% | – | 100% | 92%
24 | Cc1cc(C#Cc2ccccc2)ccc1-n1c(/C=C/c2ccc(F)cc2)nc2ccccc2c1=O | 64.8% | 25.6% | 90.6% | 106% | 57.6% | 89.9% | 95.2% | – | 93.3% | 83.3%
25 | C[C@@H]1C[C@H](N)C[C@H](c2ccncc2NC(=O)c2ccc(F)c(-c3c(F)cccc3F)n2)C1 | -17.7% (active) | 4.68% (active) | 62.6% | 71.3% | 53.2% | 62% | 46.5% | 74.5% | – | 65.8%
26 | COc1ccc2nc(NC(=O)/C(=C/c3cc(OC)c(OC)c(OC)c3)c3ccc(OC)c(OC)c3)sc2c1 | 73% | 96.6% | 90% | 91.9% | 93.4% | 104% | 81.6% | 84.4% | 103% | 89%
27 | CN(C)c1ccc(/C=C(\C#N)c2nc3ccccc3n2C)cc1 | 29.2% | 15.8% | 40.3% | 64.3% | 55.2% | 34.8% | 32.3% | -8.87% (active) | – | 27.6%
